# From PubChem BioAssay (Tox21)
# Inconclusive results are not listed. A call without a number means that no potency is given here. Calls of active or inactive are those of the source. Calls come from the whole dose curve; as a rule, active = well fitted cell-killing curve with a large enough effect in the repeat runs; inconclusive = weak or mixed curves; inactive = flat fitted curve, though single readings scatter.
# Assay: qHTS assay to identify small molecule antagonists of the TGF-beta/Smad signaling pathway - cell viability counter screen (AID 1346824); note: nearly all actives have a fitted effect of over 50% in size
# Settings: SBE-bla HEK293T viability, CellTiter-Glo luminescence; series mostly up to 76.8 µM
# From the text: U.S. Tox21 Program National Center for Advancing Translational Sciences [NCATS] NIH Chemical Genomics Center [NCGC] U.S. Environmental Protection Agency [EPA] National Institutes of Environmental Health Sciences [NIEHS] National Toxicology Program [NTP] U.S. Food and Drug Administration [FDA] Tox21 Assay Overview: Transforming growth factor beta (TGF-beta) superfamily consists of a large number of structurally related dimeric proteins that act as hormones or local mediators in regulating a wide range of biological functions. This superfamily includes TGF-betas themselves, the bone morphogenetic proteins (BMPs) and the activins. These ligands induce oligomerization of serine/threonine receptor kinases and phosphorylate the cytoplasmic signaling molecules of Smad protein family. CellSensor SBE-bla HEK 293T cell line (Life Technologies, Carlsbad, CA), responsive to TGF-beta was used to screen Tox21 10K compound library for identification of agonists/antagonists of the Smad signaling pathway. This cell line contains a beta-lactamase reporter gene under control of the Smad binding element (SBE) stably integrated into HEK 293T cells. Also cytotoxicity of the compounds was tested in parallel by measuring the cell viability using CellTiter-Glo assay system in the same wells.
# Tox21 Assay Protocol Summary: SBE-bla HEK 293T cells were dispensed at 4,000/well in 5 uL of assay medium into black wall/clear-bottom 1536-well plates using a Multidrop Combi (ThermoFisher Scientific, Waltham, MA) dispenser. After the assay plates were incubated at 37 C and 5% CO2 for an overnight, 23 nL of compounds dissolved in DMSO, positive controls or DMSO only was transferred to the assay plate by a Pintool station (Kalypsys, San Diego, CA). Compound transfer was followed by the addition of 1 uL of 0.25 ng/mL TGF-beta1 or assay buffer using two separate tips of Flying Reagent Dispenser (FRD, Aurora Discovery, San Diego, CA). The assay plates were incubated at 37 C and 5% CO2 for 5 hr. One uL of LiveBLAzer B/G FRET substrate (Life Technologies) was added using a Flying Reagent Dispenser (FRD, Aurora Discovery, San Diego, CA) and the plates were incubated at room temperature for 2 hr. Fluorescence intensity (405 nm excitation, 460 nm and 530 nm emissions) was measured using an Envision plate reader (PerkinElmer, Shelton, CT). For cytotoxicity read, 4 uL of CellTiter-Glo reagent (Promega Corporation, Madison, WI) was added to each well of the assay plates using FRD. After 30 min incubation at room temperature, the luminescence intensity was measured using ViewLux plate reader (PerkinElmer).
# Potency is the fitted concentration of half-maximal effect.
row,Compound,Potency
1,COP(=S)(OC)Oc1ccc([N+](=O)[O-])c(C)c1,inactive
2,CC(Cc1ccc2c(c1)OCO2)NO (stereo not given),inactive
3,CCNS(=O)(=O)C(F)(F)C(F)(F)C(F)(F)C(F)(F)C(F)(F)C(F)(F)C(F)(F)C(F)(F)F,inactive
4,Oc1ccc([C@H]2CNCc3c2ccc(O)c3O)cc1O,inactive
5,Cc1cc2c3c(c1)C(c1ccccc1)=N[C@@H](NC(=O)c1ccncc1)C(=O)N3CC2,inactive
6,Clc1ccc(C(Cl)(Cl)Cl)cc1Cl,inactive
7,O=C(O)[C@H](O)[C@@H](O)C(=O)O,inactive
8,CC(Cc1ccccc1)N(C)Cc1ccco1 (stereo not given),inactive
9,O=c1[nH]c(Cl)c(Cl)cc1Cl,inactive
10,N#Cc1ccc(N(CC(N)=O)CC(F)(F)F)cc1C(F)(F)F,inactive
11,CCCCN(CCCC)C(=S)[S-].CCCCN(CCCC)C(=S)[S-].[Ni+2],inactive
12,CCCCC/C=C\C/C=C\C/C=C\C/C=C\CCCC(=O)NCC(=O)O,inactive
13,CN1C2CCC(C)(C)C1CC(OC(=O)C(O)(c1cccs1)c1cccs1)C2 (stereo not given),inactive
14,C[C@]12Cc3cn[nH]c3C[C@@H]1CC[C@@H]1[C@@H]2CC[C@@]2(C)[C@H]1CC[C@]2(C)O,inactive
15,CC(C)Br,inactive
16,CCN(CC)CCc1c[nH]c2ccccc12,inactive
17,BrCCCBr,inactive
18,C=Cc1cccc(CCl)c1,inactive
19,O=C(NC(=O)c1ccccc1Cl)Nc1ccc(OC(F)(F)F)cc1,inactive
20,COc1cnc(OC)n2nc(NS(=O)(=O)c3c(OCC(F)F)cccc3C(F)(F)F)nc12,inactive

row,Compound,Potency
1,O=[N+]([O-])c1cc(C(F)(F)F)c(Cl)c([N+](=O)[O-])c1Nc1ncc(C(F)(F)F)cc1Cl,30.9 µM (active)
2,[Cl][Hg][c]1ccccc1,19.5 µM (active)
3,CCOC(=O)Cc1ccccc1,inactive
4,CC(=O)C(Cl)C(=O)N(C)C (stereo not given),inactive
5,CCCCON=O,inactive
6,CCN(CC)Cc1nccn1-c1ccc([N+](=O)[O-])cc1C(=O)c1ccccc1Cl,inactive
7,CCC[CH2][Sn]([CH2]CCC)([CH2]CCC)[O][Sn]([CH2]CCC)([CH2]CCC)[CH2]CCC,1.51 µM (active)
8,CCCCc1ccccc1,inactive
9,CCOC(=O)CCN(SN(C)C(=O)Oc1cccc2c1OC(C)(C)C2)C(C)C,inactive
10,O=C(O)CCCCCCNC1c2ccccc2CCc2ccccc21,inactive
11,CC1CN1 (stereo not given),inactive
12,C[N+]1(C)[C@@H]2CC[C@H]1CC(OC(=O)C(CO)c1ccccc1)C2 (stereo not given in full),inactive
13,CCn1cc[n+](C)c1 (tested in a mixture with another compound),inactive
14,O=[N+]([O-])c1cccc2cccc([N+](=O)[O-])c12,inactive
15,CNC(=O)O/N=C(\C)C(C)S(C)(=O)=O (stereo not given),inactive
16,N#Cc1sc2c(=O)c3ccccc3c(=O)c=2sc1C#N,49 µM (active)
17,[C-]1=CC=CC1.[Cl][Zr+2][Cl].c1cc[cH-]c1,inactive
18,Cc1ccc2cc3c(ccc4ccccc43)c3c2c1CC3,inactive
19,CCCCn1cc[n+](C)c1.[Cl][Fe-]([Cl])([Cl])[Cl],inactive
20,CCCCC(CC)COC(=O)c1ccccc1C(=O)OCC(CC)CCCC (stereo not given),inactive
